The source of these data is PubChem BioAssay.

Results filed as inconclusive are left out. Active and inactive are the calls of the source.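 How the source made its calls, unless noted: active means inhibition above 54%, about 3 SD of non-fluorescent compounds; inactive means the rest.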

Test [1] in a line: rapamycin-like changes in RPL19A-GFP expression – cell-based, S. cerevisiae, multiplex flow cytometry, primary screen (AID 1862; in the data active means percent of DMSO control GFP below about 86%;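 further: lower values mimic rapamycin by blocking the RPL19A rise seen in DMSO cells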). The following applies: S. cerevisiae RPL19A-GFP strain, flow cytometry fluorescence, 3 h; at 10 µM; stronger effect = lower value. For orientation: Flow cytometry measures light scatter and fluorescence of single cells or particles in a stream.
A short description of test [2]: TOR pathway GLN3 branch reporter MEP2-GFP changes – S. cerevisiae, multiplex flow cytometry, primary screen (AID 1867;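 active means GFP response, as percent of the DMSO control, above the screen-wide mean plus 3 SD, about 139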;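 further: median GFP channel fluorescence of barcode-gated MEP2-GFP cells measured by flow cytometry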). The following applies: S. cerevisiae MEP2-GFP strain, 3 h, at 10 µM, stronger effect = higher value, 100% means same as DMSO wells.
A short description of test [3]: TOR pathway RTG branch CIT2 reporter changes – S. cerevisiae, GFP fusion, multiplex flow cytometry, primary screen (AID 1870;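 active means percent response above a set limit, the screen-wide mean plus 3 SD, cut at about 130% in these data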;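 further: barcoded CIT2-GFP strain pooled with four other GFP strains with rapamycin as positive control; median GFP fluorescence per well over plate mean of DMSO wells so 100% = DMSO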). The following applies: S. cerevisiae CIT2-GFP expression, 3 h, at 10 µM, stronger effect = higher value.
The nature of test [4]: TOR pathway LAP4-GFP level changes – S. cerevisiae, multiplex flow cytometry, primary screen (AID 1873;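 active means GFP signal, as percent of the solvent control, above the screen mean plus 3 SD, about 149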). The following applies: S. cerevisiae LAP4-GFP expression, 3 h, at 10 µM, stronger effect = higher value.
Test [5] can be described thus: yeast AGP1-GFP level changes, GLN3 branch – cell-based, multiplex flow cytometry, S. cerevisiae, primary screen (AID 1887;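 active means GFP signal above the screen-wide mean plus 3 SD, that is over about 124.5% of the solvent control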;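 further: AGP1-GFP fusion strain of S. cerevisiae within a five-strain barcoded multiplex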). The following applies: 3 h, at 10 µM, stronger effect = higher value.
A short description of test [6]: reduced mouse 2C T cell binding to pMHC/ICAM-1 vesicles – MLPCN validation set, flow cytometry, LFA-1/ICAM-1 modulator project, pilot screen (AID 2523;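 active means response below a set limit, under 55% cells CD8-positive and vesicle-bound, and CD8 cells' 90th-percentile brightness under 279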;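 on vesicle binding response: mean PE anti-B7-1 fluorescence of CD8+ cells relative to row control; 100% = QL9-loaded vesicles with DMSO vehicle in the same plate row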). The following applies: 2C mouse CD8+ T cells, at 7 µM, stronger effect = lower value; double positive events: measured here: CD8+/vesicle+ event percentage.
In test [7] the target is Integrin beta-1 (Homo sapiens) + Integrin alpha-4 (Homo sapiens) (UniProt P13612+P05556). The experiment in a line: alpha4beta1 integrin LIBS antibody binding reduction – U937 cells, HUTS-21 mAb, flow cytometry, validation set, VLA-4 allosteric modulator project, pilot screen (AID 2674;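 active means inhibition above 50%, about 3 SD of the validation set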;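 further: antibody binding induced by the VLA-4 ligand LDV present at three times its Kd; 0% = LDV ligand with antibody and no compound and 100% = antibody without LDV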). The following applies: HUTS-21 LIBS mAb binding, at 6.7 µM, stronger effect = higher value, binding induced by LDV ligand.

The nature of test [8]: calorie-restriction mimetic ROS inhibitors, yeast – validation compound set, pilot screen (AID 2706;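 active means superoxide response below 65% of plate, a cut near 3 SD across the whole screen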;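 further: yeast exposed to compound for one week at 30 degrees C before staining; 100% = mean of all compound wells on the same plate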). The following applies: S. cerevisiae aging, superoxide DHE fluorescence; at 10 µM; stronger effect = lower value.
For test [9], the target named is Beta-adrenergic receptor kinase 1 (Homo sapiens) (UniProt P25098). Put plainly: GRK2 binders displacing RNA aptamer, biochemical, validation, human GRK2, bead flow cytometry (AID 488806;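 active means aptamer binding inhibition above 30%, about 3 SD of noise from non-fluorescent compounds; inactive means inhibition at or below 30%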). The following applies: bead-bound GRK2, FAM-aptamer displacement, at 10 µM, stronger effect = higher value.
The target of test [10] is Beta-2 adrenergic receptor (Homo sapiens) (UniProt P07550). Put plainly: agonist-induced loss of surface beta2AR – cell-based, FAP fluorogen, flow cytometry, validation set, pilot screen (AID 504459;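 active means percent response above 42, roughly 3 SD of non-fluorescent test compounds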;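 further: agonist-driven loss of surface beta2AR via internalization measured by FAP dye flow cytometry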). The following applies: Am2.2-beta2AR cells, at 10 µM, stronger effect = higher value.
Test [11] concerns the target AP-2 complex subunit beta (Homo sapiens) (UniProt P63010). The experiment in a line: beta-arrestin/AP2 interaction blockers – biochemical, validation set, GST-AP2 beads, flow cytometry, pilot screen (AID 504541).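 Further: AP2 carries R879A mutation and is captured from E. coli lysate; bead-bound FITC arrestin peptide fluorescence measuring arrestin peptide binding to AP2; 0% = DMSO wells and 100% = excess unlabeled arrestin peptide control.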 The following applies: FITC arrestin peptide, at 10 µM, stronger effect = higher value, AP2 beta2 appendage fragment, R879A mutant.
The nature of test [12]: cytosolic pH regulators acting via V-ATPase – S. cerevisiae, pHLuorin, HTS validation (AID 504600; in the data active means response above about 15%;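 further: plate controls were DMSO for no effect and reference compound for full effect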). The following applies: V-ATPase proton transport, at 10 µM, stronger effect = higher value.
For test [13], the system named is anti-desmoglein-3 scFv antibody binding to human DSG3. The experiment in a line: blockers of pathogenic pemphigus antibody–desmoglein-3 binding – biochemical, validation compound set, bead-based, flow cytometry, pilot screen (AID 588368;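 active means binding below the plate cutoff, the plate median minus 3 SD, with a reading above zero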;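 further: signal is the median channel fluorescence of bead-bound GFP antibody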). The following applies: Protein G beads, DSG3-Fc, scFv-GFP binding, at 10 µM, stronger effect = lower value.
The nature of test [14]: Nile Red efflux blockade in pump-expressing yeast – validation compound set, multiplex, phenotypic, pilot screen (AID 588506;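 active means efflux inhibition above 0.42, the validation set average plus 4 SD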;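 further: Nile Red retained in cells so higher fluorescence means more efflux inhibition; 0 = negative control wells and 1 = enniatin B 25 µM full block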). The following applies: S. cerevisiae pump-expressing triplex, Nile Red efflux flow cytometry; at 10 µM; stronger effect = higher value; the pumps come from Candida albicans.
The target in test [15] is ATP-binding cassette sub-family B member 6 (Homo sapiens) (UniProt Q9NP58). Put plainly: blockers of ABCB6-driven porphyrin uptake – K562-ABCB6 cells, flow cytometry, validation set, pilot screen (AID 588550;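 active means inhibition above the screen-wide mean plus 3 SD, about 51%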;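 further: 0% = DMSO wells and 100% = benzethonium chloride 70 µM positive control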). The following applies: K562-ABCB6 porphyrin accumulation, 1 h, at 10 µM, stronger effect = higher value.
The nature of test [16]: AML differentiation inducers, ER-HoxA9 marrow cells – cell-based, GFP/MAC1 double positive, flow cytometry, validation set, primary screen (AID 588685;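 active means differentiation response of at least 50%, scaled between solvent and reference control, from cells with both markers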;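 further: compound exposure lasts four days before antibody staining and flow analysis; 0% = DMSO wells and 100% = 5 µM fulvestrant positive control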). The following applies: stronger effect = higher value, normalized: vehicle 0, fulvestrant 100.

AP-2 complex subunit beta (Homo sapiens), sequence (P63010 whole entry, looked up, the tested form may be a part, one chain of several): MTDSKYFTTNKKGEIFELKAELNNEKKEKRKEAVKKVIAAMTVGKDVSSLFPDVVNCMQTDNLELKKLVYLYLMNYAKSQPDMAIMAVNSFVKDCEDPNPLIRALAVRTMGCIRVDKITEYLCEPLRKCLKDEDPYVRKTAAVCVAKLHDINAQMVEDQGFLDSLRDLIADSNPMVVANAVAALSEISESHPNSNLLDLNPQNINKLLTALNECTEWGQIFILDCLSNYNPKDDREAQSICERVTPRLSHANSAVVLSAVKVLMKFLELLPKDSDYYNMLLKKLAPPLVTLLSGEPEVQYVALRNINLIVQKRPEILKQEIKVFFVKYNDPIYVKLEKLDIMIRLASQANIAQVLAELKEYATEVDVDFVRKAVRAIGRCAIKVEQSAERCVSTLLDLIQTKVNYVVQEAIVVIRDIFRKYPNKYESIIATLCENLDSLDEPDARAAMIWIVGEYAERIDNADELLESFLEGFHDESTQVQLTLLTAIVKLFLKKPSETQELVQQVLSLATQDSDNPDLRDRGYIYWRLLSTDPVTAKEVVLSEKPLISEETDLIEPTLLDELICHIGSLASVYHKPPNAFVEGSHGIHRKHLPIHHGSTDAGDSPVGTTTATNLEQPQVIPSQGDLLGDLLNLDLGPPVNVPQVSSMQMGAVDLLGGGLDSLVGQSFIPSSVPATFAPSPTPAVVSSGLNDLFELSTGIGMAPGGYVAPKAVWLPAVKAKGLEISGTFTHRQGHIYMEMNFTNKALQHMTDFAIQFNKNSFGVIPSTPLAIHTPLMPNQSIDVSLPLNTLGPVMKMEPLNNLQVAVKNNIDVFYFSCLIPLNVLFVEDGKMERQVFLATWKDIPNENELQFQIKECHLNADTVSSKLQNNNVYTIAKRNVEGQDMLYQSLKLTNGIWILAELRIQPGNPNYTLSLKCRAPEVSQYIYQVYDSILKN
Integrin beta-1 (Homo sapiens) + Integrin alpha-4 (Homo sapiens), sequence (P05556 whole entry, looked up): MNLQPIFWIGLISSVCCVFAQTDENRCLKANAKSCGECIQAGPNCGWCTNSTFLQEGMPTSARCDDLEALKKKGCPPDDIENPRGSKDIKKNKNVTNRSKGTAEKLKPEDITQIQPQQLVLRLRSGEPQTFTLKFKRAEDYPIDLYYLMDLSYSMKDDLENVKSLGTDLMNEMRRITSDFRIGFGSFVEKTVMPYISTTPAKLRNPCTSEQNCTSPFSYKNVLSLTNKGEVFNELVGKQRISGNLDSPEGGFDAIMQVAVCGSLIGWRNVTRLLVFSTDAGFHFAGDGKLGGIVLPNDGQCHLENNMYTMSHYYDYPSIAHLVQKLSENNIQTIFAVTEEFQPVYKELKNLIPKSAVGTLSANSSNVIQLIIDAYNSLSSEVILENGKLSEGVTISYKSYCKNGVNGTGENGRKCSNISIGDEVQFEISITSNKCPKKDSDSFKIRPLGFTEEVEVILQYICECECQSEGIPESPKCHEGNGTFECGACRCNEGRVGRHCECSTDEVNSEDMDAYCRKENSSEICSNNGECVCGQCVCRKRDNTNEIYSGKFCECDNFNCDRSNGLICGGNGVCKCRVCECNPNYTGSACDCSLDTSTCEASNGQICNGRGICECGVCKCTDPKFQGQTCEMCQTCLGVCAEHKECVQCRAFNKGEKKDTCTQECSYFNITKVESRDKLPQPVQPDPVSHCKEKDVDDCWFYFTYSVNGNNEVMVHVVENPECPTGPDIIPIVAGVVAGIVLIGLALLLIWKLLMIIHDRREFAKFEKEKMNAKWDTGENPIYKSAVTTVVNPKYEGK
Integrin beta-1 (Homo sapiens) + Integrin alpha-4 (Homo sapiens), sequence (P13612 whole entry, looked up): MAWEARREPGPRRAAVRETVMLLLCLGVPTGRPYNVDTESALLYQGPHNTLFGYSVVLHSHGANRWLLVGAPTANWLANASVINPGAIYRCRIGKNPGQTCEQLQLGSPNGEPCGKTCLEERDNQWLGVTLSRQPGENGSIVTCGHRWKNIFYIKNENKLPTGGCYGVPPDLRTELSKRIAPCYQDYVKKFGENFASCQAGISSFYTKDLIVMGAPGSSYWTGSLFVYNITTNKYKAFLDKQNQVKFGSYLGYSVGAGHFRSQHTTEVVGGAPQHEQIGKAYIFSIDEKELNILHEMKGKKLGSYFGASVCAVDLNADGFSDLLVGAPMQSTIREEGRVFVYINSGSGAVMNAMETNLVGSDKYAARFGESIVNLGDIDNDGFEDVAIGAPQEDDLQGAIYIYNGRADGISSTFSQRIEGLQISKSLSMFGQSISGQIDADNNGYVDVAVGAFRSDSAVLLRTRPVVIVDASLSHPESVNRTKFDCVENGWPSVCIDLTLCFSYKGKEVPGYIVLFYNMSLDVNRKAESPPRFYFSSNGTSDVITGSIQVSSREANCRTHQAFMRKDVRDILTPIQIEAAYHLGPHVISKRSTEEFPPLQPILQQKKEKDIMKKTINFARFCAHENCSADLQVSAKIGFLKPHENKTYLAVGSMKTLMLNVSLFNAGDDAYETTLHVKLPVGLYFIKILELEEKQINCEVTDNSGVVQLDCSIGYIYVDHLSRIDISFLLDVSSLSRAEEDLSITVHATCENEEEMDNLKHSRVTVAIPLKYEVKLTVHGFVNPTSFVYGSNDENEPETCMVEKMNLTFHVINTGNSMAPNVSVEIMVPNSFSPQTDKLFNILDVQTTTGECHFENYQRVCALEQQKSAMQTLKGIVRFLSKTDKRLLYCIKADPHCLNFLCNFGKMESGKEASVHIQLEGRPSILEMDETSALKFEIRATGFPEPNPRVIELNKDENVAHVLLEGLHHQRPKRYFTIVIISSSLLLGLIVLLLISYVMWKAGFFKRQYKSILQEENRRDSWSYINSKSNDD
ATP-binding cassette sub-family B member 6 (Homo sapiens), sequence (Q9NP58 whole entry, looked up): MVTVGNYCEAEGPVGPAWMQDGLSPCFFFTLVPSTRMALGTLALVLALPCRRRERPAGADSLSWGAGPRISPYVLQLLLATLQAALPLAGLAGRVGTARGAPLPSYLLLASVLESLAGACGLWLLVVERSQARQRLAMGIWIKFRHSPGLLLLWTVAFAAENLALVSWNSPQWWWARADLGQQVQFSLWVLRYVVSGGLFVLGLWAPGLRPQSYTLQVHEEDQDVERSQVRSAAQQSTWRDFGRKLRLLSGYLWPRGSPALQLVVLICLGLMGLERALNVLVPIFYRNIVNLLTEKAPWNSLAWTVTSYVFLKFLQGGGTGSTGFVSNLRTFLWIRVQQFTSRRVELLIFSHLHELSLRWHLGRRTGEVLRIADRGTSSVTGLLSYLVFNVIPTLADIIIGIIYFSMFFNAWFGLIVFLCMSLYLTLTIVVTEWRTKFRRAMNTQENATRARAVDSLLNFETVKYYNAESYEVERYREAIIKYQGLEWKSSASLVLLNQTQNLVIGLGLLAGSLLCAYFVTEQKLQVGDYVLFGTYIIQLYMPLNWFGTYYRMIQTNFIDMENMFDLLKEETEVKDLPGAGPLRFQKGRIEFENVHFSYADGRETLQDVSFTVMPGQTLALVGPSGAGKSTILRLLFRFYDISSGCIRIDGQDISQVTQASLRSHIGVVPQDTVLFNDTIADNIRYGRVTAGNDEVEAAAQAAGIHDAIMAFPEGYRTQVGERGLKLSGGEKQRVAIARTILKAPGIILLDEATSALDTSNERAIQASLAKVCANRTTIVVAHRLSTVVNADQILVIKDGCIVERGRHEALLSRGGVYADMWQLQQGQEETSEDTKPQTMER
Beta-2 adrenergic receptor (Homo sapiens), sequence (P07550 whole entry, looked up): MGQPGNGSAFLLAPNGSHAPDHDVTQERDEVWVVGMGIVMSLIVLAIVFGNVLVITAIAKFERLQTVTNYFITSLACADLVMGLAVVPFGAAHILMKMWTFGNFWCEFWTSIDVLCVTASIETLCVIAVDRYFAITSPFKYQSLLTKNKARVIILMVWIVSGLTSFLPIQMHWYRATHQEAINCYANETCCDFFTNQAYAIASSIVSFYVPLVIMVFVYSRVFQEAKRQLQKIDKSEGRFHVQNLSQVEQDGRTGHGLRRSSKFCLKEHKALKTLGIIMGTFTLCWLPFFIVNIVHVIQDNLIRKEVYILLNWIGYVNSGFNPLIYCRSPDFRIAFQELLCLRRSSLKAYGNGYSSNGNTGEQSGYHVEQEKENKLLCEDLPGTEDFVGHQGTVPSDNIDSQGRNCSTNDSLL
Beta-adrenergic receptor kinase 1 (Homo sapiens), sequence (P25098 whole entry, looked up): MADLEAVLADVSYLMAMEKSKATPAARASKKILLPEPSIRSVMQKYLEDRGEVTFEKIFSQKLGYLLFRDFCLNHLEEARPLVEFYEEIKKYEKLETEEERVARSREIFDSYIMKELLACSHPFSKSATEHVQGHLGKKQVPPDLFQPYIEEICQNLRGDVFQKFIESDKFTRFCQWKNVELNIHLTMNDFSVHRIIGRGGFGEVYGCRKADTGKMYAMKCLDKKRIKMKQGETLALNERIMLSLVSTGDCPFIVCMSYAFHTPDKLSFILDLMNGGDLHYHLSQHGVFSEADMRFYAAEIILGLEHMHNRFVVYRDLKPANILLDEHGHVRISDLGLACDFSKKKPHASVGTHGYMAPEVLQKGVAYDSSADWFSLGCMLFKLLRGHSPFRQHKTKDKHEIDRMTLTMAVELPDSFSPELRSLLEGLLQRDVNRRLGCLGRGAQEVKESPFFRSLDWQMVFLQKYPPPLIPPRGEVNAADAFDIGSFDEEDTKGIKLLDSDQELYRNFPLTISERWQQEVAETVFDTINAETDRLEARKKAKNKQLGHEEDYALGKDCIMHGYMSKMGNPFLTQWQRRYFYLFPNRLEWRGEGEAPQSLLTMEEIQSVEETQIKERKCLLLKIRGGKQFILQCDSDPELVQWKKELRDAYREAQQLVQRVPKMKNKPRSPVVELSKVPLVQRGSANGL

Turning to `COc1ccc(NC2=C(Cl)C(=O)N(c3ccccc3)C2=O)c(OC)c1`, in test [1], the percent of DMSO control GFP is 105% (inactive). For the same compound, the GFP response vs DMSO is 110% (inactive) in test [2] and 106% (inactive) in [4]. The percent response of DMSO control in test [3] was 107% (inactive). In addition, the GFP response, % of DMSO in test [5] is 109% (inactive). The same compound returned a double positive events in test [6] of 60.1%. In addition, the vesicle binding response in test [6] is 159% (inactive). Moreover, the inhibition (in general, the change of the read-out against control, counted positive when it falls) was -1.09% (inactive) in test [7], 0.15% (inactive) in [11] and -3% (inactive) in test [15]. Moreover, the superoxide response (% of plate) in [8] was 94.5% (inactive). Also, the aptamer binding inhibition in test [9] is 1% (inactive). Also, the figures for the response in test [10] and in test [12] were 1.18% (inactive) and 1.06% (inactive), respectively. Also, the binding (% of control) in test [13] is 97% (inactive). Also, the efflux inhibition (fraction of control) in test [14] is -0.25 (inactive). Besides, the differentiation response in test [16] was -4.57% (inactive).
With `c1ccc(SSc2ccccc2)cc1`, the percent of DMSO control GFP in [1] is 105% (inactive). The results for the GFP response vs DMSO in test [2] and in [4] were 108% (inactive) and 96.6% (inactive), respectively. In [3], the percent response of DMSO control is 118% (inactive). The GFP response, % of DMSO in test [5] is 103% (inactive). Further, the double positive events in test [6] was determined as 62.9%. The vesicle binding response in test [6] is 301% (inactive). Moreover, the results for the inhibition in [7], in test [11] and in test [15] were -0.45% (inactive), -24.5% (inactive) and -6% (inactive), respectively. The superoxide response (% of plate) in [8] is 93.6% (inactive). In addition, the aptamer binding inhibition in test [9] was 2% (inactive). Moreover, the response in test [10] was 1.12% (inactive); in test [12], 3.24% (inactive). For the same compound, the binding (% of control) in [13] was 93.5% (inactive). Moreover, the efflux inhibition (fraction of control) in test [14] is -0.04 (inactive). Also, the differentiation response in test [16] was -2.69% (inactive).
In the case of `CCn1ccnc1CN(C)Cc1cn(-c2cccc(C)c2)nc1-c1cccc(F)c1`, the percent of DMSO control GFP in [1] is 104% (inactive). The GFP response vs DMSO in [2] is 95.6% (inactive); in test [4] it was 92.6% (inactive). Besides, the percent response of DMSO control in [3] is 108% (inactive). The GFP response, % of DMSO in [5] is 104% (inactive). Moreover, in test [6], the double positive events turned out to be 63.6%. In addition, the vesicle binding response in test [6] is 145% (inactive). Besides, the inhibition in test [7] is -7.79% (inactive); in test [11], -10.8% (inactive); in test [15], 21% (inactive). In test [8], the superoxide response (% of plate) is 102% (inactive). Also, the aptamer binding inhibition in test [9] is 4% (inactive). Also, the response is -10.5% (inactive) in test [10] and 3.23% (inactive) in test [12]. For the same compound, the binding (% of control) in test [13] is 105% (inactive). In addition, in test [14], the efflux inhibition (fraction of control) is 0.11 (inactive). For the same compound, the differentiation response in test [16] was -14.8% (inactive).
For `COc1ccccc1/C=C/C(=O)OCCN1CCOCC1`, the percent of DMSO control GFP in test [1] is 99.8% (inactive). For the same compound, the GFP response vs DMSO in test [2] is 119% (inactive); in test [4] it was 79.8% (inactive). For the same compound, the percent response of DMSO control in test [3] was 114% (inactive). In addition, the GFP response, % of DMSO in test [5] was 103% (inactive). Also, the double positive events in test [6] is 56.7%. Moreover, the vesicle binding response in [6] is 229% (inactive). In addition, the results for the inhibition in [7], in test [11] and in [15] were -8.09% (inactive), 0.96% (inactive) and -9% (inactive), respectively. Moreover, in test [8], the superoxide response (% of plate) is 126% (inactive). Moreover, the aptamer binding inhibition in test [9] was -4% (inactive). In addition, the values for the response in test [10] and in test [12] were -13.3% (inactive) and -0.97% (inactive), respectively. Further, the binding (% of control) in [13] was 106% (inactive). Also, in test [14], the efflux inhibition (fraction of control) was 0.27 (inactive). The differentiation response in test [16] was -4.91% (inactive).
On to `O=Cc1ccc(OC(=O)c2cccnc2)cc1`, for which, in test [1], the percent of DMSO control GFP was 101% (inactive). In addition, the GFP response vs DMSO is 91.9% (inactive) in [2] and 78.6% (inactive) in [4]. In addition, the percent response of DMSO control in test [3] was 107% (inactive). The GFP response, % of DMSO in [5] is 99.5% (inactive). Besides, the double positive events in test [6] was determined as 58.7%. Besides, the vesicle binding response in test [6] was 209% (inactive). Moreover, the values for the inhibition in [7], in test [11] and in test [15] were 2.3% (inactive), -1.7% (inactive) and 4% (inactive), respectively. Also, the superoxide response (% of plate) in [8] is 98.5% (inactive). For the same compound, the aptamer binding inhibition in [9] is 1% (inactive). Moreover, the response in [10] is -10.5% (inactive); in test [12] it was 1.76% (inactive). The binding (% of control) in [13] was 93% (inactive). Moreover, the efflux inhibition (fraction of control) in test [14] was 0.05 (inactive). In addition, the differentiation response in test [16] was 16.8% (inactive).
